39 compounds from PubChem BioAssay can be followed below.

The source made the active and inactive calls. Unless noted, no rule for the calls is given here.

One assay concerns Hepatitis C virus NS3 helicase. Briefly: HCV NS3 helicase inhibitors, primary screen, biochemical, fluorescence polarization, LOPAC1280 library (AID 687035; in the data active = inhibition above about 37%). As to conditions: Purified HCV NS3 helicase, Cy5-dT15 ssDNA binding fluorescence polarization; stronger effect = higher value; concentration not given here.
On to `N[C@H](CCCP(=O)(O)O)C(=O)O`, for which the inhibition was -1% (inactive). As for `Oc1ccc(/C=C/c2ccc(/C=C/c3ccc(O)cc3)c(Br)c2)cc1`, the inhibition is -3% (inactive).

For the compound `CC[n+]1c(/C=C/C=C2/N(C)c3ccccc3C2(C)C)sc2ccccc21`, the inhibition is 1% (inactive). As to `C=C1C[C@@]23CC[C@H]4[C@@](C)(CCC[C@@]4(C)C(=O)OC4OC(CO)C(O)C(O)C4O)[C@@H]2CC[C@]1(OC1OC(CO)C(O)C(O)C1OC1OC(CO)C(O)C(O)C1O)C3` (stereo partly specified), the inhibition was -1% (inactive). The same measure, in the same setting: with `CCCCC#Cc1nc(NC)c2ncn([C@@H]3O[C@H](CO)C(O)[C@@H]3O)c2n1` (stereo partly specified) the figure was -2% (inactive); with `CC(=O)/C=C1\C(=O)N(C)c2ccccc21`, -2% (inactive); with `COc1cc(N)c(Cl)cc1C(=O)OCCN1CCCCC1`, -5% (inactive). Still for that read-out and setting: to `CN(CC[C@@H](Oc1ccc(C(F)(F)F)cc1)c1ccccc1)CC(=O)O` belongs -2% (inactive). On the same count and under the same terms, to `O=c1[nH]c(=S)[nH]c(-c2ccccc2)c1Cc1c(O)ccc2ccccc12` belongs 0% (inactive); to `Nc1nc2c(ncn2[C@@H]2O[C@H](CO)[C@@H](O)[C@@H]2O)c(=O)[nH]1`, -2% (inactive). `COc1ccc(/C=C2\COc3ccc(C)cc3C2=O)cc1O`: the inhibition was 1% (inactive). On the same count and under the same terms, with `Cc1cc2c(cc1Cl)N(C(=O)Nc1ccc(Oc3cccnc3C)nc1)CC2` the figure was -2% (inactive); with `CN1Cc2sccc2C(c2ccc(O)c(O)c2)C1` (stereo unspecified), -3% (inactive); with `Nc1ccc(-c2ccc3ccccc3n2)cc1`, -2% (inactive). Same read-out and setting: with `CC(C)c1cccc(C(C)C)c1N1C(=O)c2ccc(O)cc2C1=O` the figure was 0% (inactive); with `C=C1C[C@@]23CC[C@H]4[C@@](C)(CCC[C@@]4(C)C(=O)O)[C@@H]2CC[C@]1(O)C3`, -3% (inactive).

Consider `O=C1/C(=C/c2ccsc2)CC/C1=C\c1cccs1`, for which the inhibition was -4% (inactive). Still for that read-out and setting: to `Nc1nc(OCC2CCCCC2)c2[nH]cnc2n1` belongs -2% (inactive). The same measure, in the same setting: to `CCCC(CCC)C(=O)OC1CC2CCC(C1)[N+]2(C)C` (stereo unspecified) belongs 0% (inactive). The same measure, in the same setting: to `CSc1ccccc1N1CCN(CCCCCC(=O)NC2CCCc3ccccc32)CC1` (stereo unspecified) belongs -5% (inactive); to `Cc1cc2c(cc1Cl)N(C(=O)Nc1ccnc3ccccc13)CC2`, -1% (inactive); to `NC[C@@H]1O[C@H](c2ccccc2)Cc2c1ccc(O)c2O`, -3% (inactive).

System in a further assay: not listed separately
Briefly: Cy5 fluorescence quenching or enhancement artefacts, artefact control for HCV NS3 helicase inhibitor project, biochemical, LOPAC1280 (AID 687037). As to conditions: Cy5-DNA-NS3h complex fluorescence interference counterscreen.
Consider `CCNc1nc2c(ncn2[C@H]2C[C@H](O)[C@@H](CO)O2)c(=O)[nH]1`, for which the fluorescence ratio (interference) was 1 (inactive). Still for that read-out and setting: to `CC(=O)O[C@H]1Cc2ccccc2N(C(N)=O)c2ccccc21` belongs 1 (inactive). Turning to `COc1ccc(-c2cc3ncc(C)n3c(Nc3ncccc3C(N)=O)n2)cc1OC`, the fluorescence ratio (interference) was 1 (inactive). On the same count and under the same terms, with `COc1ccc2c(c1)CCC1C2CC[C@@]2(C)C1CC[C@@H]2NCCCCCCN1C(=O)CCC1=O` (stereo partly specified) the figure was 1 (inactive); with `O=C(c1ccc(Cl)cc1)N1CCN(c2ccc([N+](=O)[O-])c3ncccc23)CC1`, 1 (inactive). Same read-out and setting: with `Cc1cc(Cn2cnc3c2C[C@@H](C(=O)O)N(C(=O)C(c2ccccc2)c2ccccc2)C3)ccc1N` the figure was 1 (inactive); with `c1ccc2c(c1)CCC[C@H]2Nc1nc2ccccc2[nH]1`, 1 (inactive). On the same count and under the same terms, with `Clc1ccc(N2CCN(Cc3cc4ccccn4n3)CC2)cc1` the figure was 0.9 (inactive). Turning to `Cn1ncc(S(=O)(=O)Cc2ccccc2)c(Br)c1=O`, the fluorescence ratio (interference) was 0.9 (inactive). For the compound `O=c1ccc2c(OCCCCc3ccccc3)c3ccoc3cc2o1`, the fluorescence ratio (interference) was 1 (inactive). Same read-out and setting: with `O=c1cc(-c2ccccc2F)[nH]c2cc3c(cc12)OCO3` the figure was 0.9 (inactive). Still for that read-out and setting: to `O=C(CCCCCN1CCN(c2ccccc2-c2ccccc2)CC1)NC1CCCc2ccccc21` (stereo unspecified) belongs 1 (inactive); to `COc1cc(C(O)CO)ccc1O` (stereo unspecified), 1 (inactive). The same measure, in the same setting: with `Brc1c(Br)c(Br)c2[nH]cnc2c1Br` the figure was 1 (inactive); with `OCC1O[C@H]([S-])[C@@H](O)C(O)[C@@H]1O.[Au+]` (stereo partly specified), 1 (inactive). In the case of `Clc1nccc2c1ccc1ccccc12`, the fluorescence ratio (interference) is 1 (inactive). Same read-out and setting: to `CN(C)CCCc1cc(C(=O)Nc2ccc(-c3ccncc3)cc2)ccc1O` belongs 1 (inactive); to `N[C@H](CCCP(=O)(O)O)C(=O)O`, 1.1 (inactive); to `Oc1ccc(/C=C/c2ccc(/C=C/c3ccc(O)cc3)c(Br)c2)cc1`, 1 (inactive). Still for that read-out and setting: with `CC[n+]1c(/C=C/C=C2/N(C)c3ccccc3C2(C)C)sc2ccccc21` the figure was 0.9 (inactive); with `C=C1C[C@@]23CC[C@H]4[C@@](C)(CCC[C@@]4(C)C(=O)OC4OC(CO)C(O)C(O)C4O)[C@@H]2CC[C@]1(OC1OC(CO)C(O)C(O)C1OC1OC(CO)C(O)C(O)C1O)C3` (stereo partly specified), 1 (inactive); with `CCCCC#Cc1nc(NC)c2ncn([C@@H]3O[C@H](CO)C(O)[C@@H]3O)c2n1` (stereo partly specified), 1 (inactive). In the case of `CC(=O)/C=C1\C(=O)N(C)c2ccccc21`, the fluorescence ratio (interference) is 0.9 (inactive). With `COc1cc(N)c(Cl)cc1C(=O)OCCN1CCCCC1`, the fluorescence ratio (interference) is 1 (inactive).

For `CN(CC[C@@H](Oc1ccc(C(F)(F)F)cc1)c1ccccc1)CC(=O)O`, the fluorescence ratio (interference) is 0.9 (inactive). Consider `O=c1[nH]c(=S)[nH]c(-c2ccccc2)c1Cc1c(O)ccc2ccccc12`, for which the fluorescence ratio (interference) is 1 (inactive). On the same count and under the same terms, to `Nc1nc2c(ncn2[C@@H]2O[C@H](CO)[C@@H](O)[C@@H]2O)c(=O)[nH]1` belongs 1 (inactive).

In the case of `COc1ccc(/C=C2\COc3ccc(C)cc3C2=O)cc1O`, the fluorescence ratio (interference) was 1 (inactive). On the same count and under the same terms, with `Cc1cc2c(cc1Cl)N(C(=O)Nc1ccc(Oc3cccnc3C)nc1)CC2` the figure was 0.9 (inactive); with `CN1Cc2sccc2C(c2ccc(O)c(O)c2)C1` (stereo unspecified), 1 (inactive); with `Nc1ccc(-c2ccc3ccccc3n2)cc1`, 1 (inactive). With `CC(C)c1cccc(C(C)C)c1N1C(=O)c2ccc(O)cc2C1=O`, the fluorescence ratio (interference) is 0.9 (inactive). Same read-out and setting: with `C=C1C[C@@]23CC[C@H]4[C@@](C)(CCC[C@@]4(C)C(=O)O)[C@@H]2CC[C@]1(O)C3` the figure was 1 (inactive); with `O=C1/C(=C/c2ccsc2)CC/C1=C\c1cccs1`, 1 (inactive). The same measure, in the same setting: with `Nc1nc(OCC2CCCCC2)c2[nH]cnc2n1` the figure was 1 (inactive). On the same count and under the same terms, with `CCCC(CCC)C(=O)OC1CC2CCC(C1)[N+]2(C)C` (stereo unspecified) the figure was 1.1 (inactive); with `CSc1ccccc1N1CCN(CCCCCC(=O)NC2CCCc3ccccc32)CC1` (stereo unspecified), 1 (inactive); with `Cc1cc2c(cc1Cl)N(C(=O)Nc1ccnc3ccccc13)CC2`, 0.9 (inactive). Consider `NC[C@@H]1O[C@H](c2ccccc2)Cc2c1ccc(O)c2O`, for which the fluorescence ratio (interference) is 0.9 (inactive).
